Results reported in the supplement of paper PMC4466140.

Tests used:
Assay in all cases: SPOT peptide array binding signal intensity (averaged, normalized) (arbitrary units (background-subtracted, floor 0; scale differs between SH3 domains)); higher = stronger binding of the SH3 domain to the peptide
AgAbp1 = target: AgAbp1
Procedure, shortened: (§1)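 Cellulose membranes carried synthetic 15-mer peptides with cysteines swapped for serines. These were incubated overnight at 4°C with 10 μg/ml of GST-fused SH3 domains from four yeast species in TBS-based blocking buffer. Binding signal, detected with anti-GST antibody and quantified in Genespotter, is the normalized, background-subtracted spot intensity averaged over replicates, in arbitrary units specific to each domain.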

AgBbc1 = target: AgBbc1
Procedure, shortened: as §1

AgBem1-D1 = target: AgBem1-D1
Procedure, shortened: as §1

AgBzz1-D1 = target: AgBzz1-D1
Procedure, shortened: as §1

AgBzz1-D2 = target: AgBzz1-D2
Procedure, shortened: as §1

AgCyk3 = target: AgCyk3
Procedure, shortened: as §1

AgFus1 = target: AgFus1
Procedure, shortened: as §1

AgHof1 = target: AgHof1
Procedure, shortened: as §1

AgHse1 = target: AgHse1
Procedure, shortened: as §1

AgLsb1 = target: AgLsb1
Procedure, shortened: as §1

AgLsb4 = target: AgLsb4
Procedure, shortened: as §1

AgMyo5 = target: AgMyo5
Procedure, shortened: as §1

AgNbp2 = target: AgNbp2
Procedure, shortened: as §1

AgRvs167 = target: AgRvs167
Procedure, shortened: as §1

AgSho1 = target: AgSho1
Procedure, shortened: as §1

AgSla1-D1-D2 = target: AgSla1-D1-D2
Procedure, shortened: as §1

AgSla1-D3 = target: AgSla1-D3
Procedure, shortened: as §1

CaAbp1-D1 = target: CaAbp1-D1
Procedure, shortened: as §1

CaAbp1-D2 = target: CaAbp1-D2
Procedure, shortened: as §1

CaBbc1 = target: CaBbc1
Procedure, shortened: as §1

CaBem1-D1 = target: CaBem1-D1
Procedure, shortened: as §1

CaBzz1-D1 = target: CaBzz1-D1
Procedure, shortened: as §1

CaBzz1-D2 = target: CaBzz1-D2
Procedure, shortened: as §1

CaCyk3 = target: CaCyk3
Procedure, shortened: as §1

CaFus1 = target: CaFus1
Procedure, shortened: as §1

CaHof1 = target: CaHof1
Procedure, shortened: as §1

CaHse1 = target: CaHse1
Procedure, shortened: as §1

CaLsb1 = target: CaLsb1
Procedure, shortened: as §1

CaLsb4 = target: CaLsb4
Procedure, shortened: as §1

CaMyo5 = target: CaMyo5
Procedure, shortened: as §1

CaNbp2 = target: CaNbp2
Procedure, shortened: as §1

CaRvs167 = target: CaRvs167
Procedure, shortened: as §1

CaRvs167-3 = target: CaRvs167-3
Procedure, shortened: as §1

CaSho1 = target: CaSho1
Procedure, shortened: as §1

CaSla1-D1-D2 = target: CaSla1-D1-D2
Procedure, shortened: as §1

CaSla1-D3 = target: CaSla1-D3
Procedure, shortened: as §1

ScAbp1 = target: ScAbp1
Procedure, shortened: as §1

ScBbc1 = target: ScBbc1
Procedure, shortened: as §1

ScBem1-D1 = target: ScBem1-D1
Procedure, shortened: as §1

ScBzz1-D1 = target: ScBzz1-D1
Procedure, shortened: as §1

ScBzz1-D2 = target: ScBzz1-D2
Procedure, shortened: as §1

ScCyk3 = target: ScCyk3
Procedure, shortened: as §1

ScFus1 = target: ScFus1
Procedure, shortened: as §1

ScHof1 = target: ScHof1
Procedure, shortened: as §1

ScHse1 = target: ScHse1
Procedure, shortened: as §1

ScLsb1 = target: ScLsb1
Procedure, shortened: as §1

ScLsb2 = target: ScLsb2
Procedure, shortened: as §1

ScLsb3 = target: ScLsb3
Procedure, shortened: as §1

ScLsb4 = target: ScLsb4
Procedure, shortened: as §1

ScMyo3 = target: ScMyo3
Procedure, shortened: as §1

ScMyo5 = target: ScMyo5
Procedure, shortened: as §1

ScNbp2 = target: ScNbp2
Procedure, shortened: as §1

ScPex13 = target: ScPex13
Procedure, shortened: as §1

ScRvs167 = target: ScRvs167
Procedure, shortened: as §1

ScSho1 = target: ScSho1
Procedure, shortened: as §1

ScSla1-D1-D2 = target: ScSla1-D1-D2
Procedure, shortened: as §1

ScSla1-D3 = target: ScSla1-D3
Procedure, shortened: as §1

SpAbp1-D1 = target: SpAbp1-D1
Procedure, shortened: as §1

SpBbc1 = target: SpBbc1
Procedure, shortened: as §1

SpBzz1-D1 = target: SpBzz1-D1
Procedure, shortened: as §1

SpBzz1-D2 = target: SpBzz1-D2
Procedure, shortened: as §1

SpCyk3 = target: SpCyk3
Procedure, shortened: as §1

SpHof1 = target: SpHof1
Procedure, shortened: as §1

SpHof1-2 = target: SpHof1-2
Procedure, shortened: as §1

SpHof1-3 = target: SpHof1-3
Procedure, shortened: as §1

SpHse1 = target: SpHse1
Procedure, shortened: as §1

SpLsb1 = target: SpLsb1
Procedure, shortened: as §1

SpLsb4 = target: SpLsb4
Procedure, shortened: as §1

SpMyo1 = target: SpMyo1
Procedure, shortened: as §1

SpNbp2 = target: SpNbp2
Procedure, shortened: as §1

SpPex13 = target: SpPex13
Procedure, shortened: as §1

SpRvs167 = target: SpRvs167
Procedure, shortened: as §1

SpSla1-D1-D2 = target: SpSla1-D1-D2
Procedure, shortened: as §1

SpSla1-D3 = target: SpSla1-D3
Procedure, shortened: as §1

B1: unnamed (peptide)
chain: VATSTSPKLPPRGKQ
SPOT peptide array binding signal intensity (AgAbp1): 3 | SPOT peptide array binding signal intensity (AgBbc1): 548 | SPOT peptide array binding signal intensity (AgBem1-D1): 8.5 | SPOT peptide array binding signal intensity (AgBzz1-D1): 84 | SPOT peptide array binding signal intensity (AgBzz1-D2): 100 | SPOT peptide array binding signal intensity (AgCyk3): ≤ 0 | SPOT peptide array binding signal intensity (AgFus1): 5 | SPOT peptide array binding signal intensity (AgHof1): 9.5 | SPOT peptide array binding signal intensity (AgHse1): 24 | SPOT peptide array binding signal intensity (AgLsb1): 290 | SPOT peptide array binding signal intensity (AgLsb4): 4510 | SPOT peptide array binding signal intensity (AgMyo5): ≤ 0 | SPOT peptide array binding signal intensity (AgNbp2): 4 | SPOT peptide array binding signal intensity (AgRvs167): 745 | SPOT peptide array binding signal intensity (AgSho1): 18 | SPOT peptide array binding signal intensity (AgSla1-D1-D2): 3.5 | SPOT peptide array binding signal intensity (AgSla1-D3): 1.5 | SPOT peptide array binding signal intensity (CaAbp1-D1): 87 | SPOT peptide array binding signal intensity (CaAbp1-D2): 79.5 | SPOT peptide array binding signal intensity (CaBbc1): 521 | SPOT peptide array binding signal intensity (CaBem1-D1): 19.5 | SPOT peptide array binding signal intensity (CaBzz1-D1): 93 | SPOT peptide array binding signal intensity (CaBzz1-D2): 96.5 | SPOT peptide array binding signal intensity (CaCyk3): ≤ 0 | SPOT peptide array binding signal intensity (CaFus1): 80 | SPOT peptide array binding signal intensity (CaHof1): 0.5 | SPOT peptide array binding signal intensity (CaHse1): 37 | SPOT peptide array binding signal intensity (CaLsb1): 1 | SPOT peptide array binding signal intensity (CaLsb4): 3500 | SPOT peptide array binding signal intensity (CaMyo5): 4.75 | SPOT peptide array binding signal intensity (CaNbp2): 2 | SPOT peptide array binding signal intensity (CaRvs167): 1970 | SPOT peptide array binding signal intensity (CaRvs167-3): ≤ 0 | SPOT peptide array binding signal intensity (CaSho1): 13 | SPOT peptide array binding signal intensity (CaSla1-D1-D2): 32 | SPOT peptide array binding signal intensity (CaSla1-D3): ≤ 0 | SPOT peptide array binding signal intensity (ScAbp1): 21.5 | SPOT peptide array binding signal intensity (ScBbc1): 18.8 | SPOT peptide array binding signal intensity (ScBem1-D1): ≤ 0 | SPOT peptide array binding signal intensity (ScBzz1-D1): 61.5 | SPOT peptide array binding signal intensity (ScBzz1-D2): 17.5 | SPOT peptide array binding signal intensity (ScCyk3): ≤ 0 | SPOT peptide array binding signal intensity (ScFus1): 2.5 | SPOT peptide array binding signal intensity (ScHof1): 3.25 | SPOT peptide array binding signal intensity (ScHse1): 3 | SPOT peptide array binding signal intensity (ScLsb1): 268 | SPOT peptide array binding signal intensity (ScLsb2): 31 | SPOT peptide array binding signal intensity (ScLsb3): 6600 | SPOT peptide array binding signal intensity (ScLsb4): 3830 | SPOT peptide array binding signal intensity (ScMyo3): ≤ 0 | SPOT peptide array binding signal intensity (ScMyo5): 3.25 | SPOT peptide array binding signal intensity (ScNbp2): 5 | SPOT peptide array binding signal intensity (ScPex13): 882 | SPOT peptide array binding signal intensity (ScRvs167): 2350 | SPOT peptide array binding signal intensity (ScSho1): 40.5 | SPOT peptide array binding signal intensity (ScSla1-D1-D2): 17 | SPOT peptide array binding signal intensity (ScSla1-D3): ≤ 0 | SPOT peptide array binding signal intensity (SpAbp1-D1): 97 | SPOT peptide array binding signal intensity (SpBbc1): 0.25 | SPOT peptide array binding signal intensity (SpBzz1-D1): 286 | SPOT peptide array binding signal intensity (SpBzz1-D2): ≤ 0 | SPOT peptide array binding signal intensity (SpCyk3): ≤ 0 | SPOT peptide array binding signal intensity (SpHof1): 1.25 | SPOT peptide array binding signal intensity (SpHof1-2): 0.5 | SPOT peptide array binding signal intensity (SpHof1-3): 61.2 | SPOT peptide array binding signal intensity (SpHse1): 0.5 | SPOT peptide array binding signal intensity (SpLsb1): 623 | SPOT peptide array binding signal intensity (SpLsb4): 6830 | SPOT peptide array binding signal intensity (SpMyo1): ≤ 0 | SPOT peptide array binding signal intensity (SpNbp2): ≤ 0 | SPOT peptide array binding signal intensity (SpPex13): 2 | SPOT peptide array binding signal intensity (SpRvs167): 3730 | SPOT peptide array binding signal intensity (SpSla1-D1-D2): 2 | SPOT peptide array binding signal intensity (SpSla1-D3): ≤ 0

B2: unnamed (peptide)
chain: DLFKPLPEPPTELGR
SPOT peptide array binding signal intensity (AgAbp1): 2.5 | SPOT peptide array binding signal intensity (AgBbc1): ≤ 0 | SPOT peptide array binding signal intensity (AgBem1-D1): ≤ 0 | SPOT peptide array binding signal intensity (AgBzz1-D1): 22 | SPOT peptide array binding signal intensity (AgBzz1-D2): ≤ 0 | SPOT peptide array binding signal intensity (AgCyk3): 1 | SPOT peptide array binding signal intensity (AgFus1): 1 | SPOT peptide array binding signal intensity (AgHof1): ≤ 0 | SPOT peptide array binding signal intensity (AgHse1): 27 | SPOT peptide array binding signal intensity (AgLsb1): ≤ 0 | SPOT peptide array binding signal intensity (AgLsb4): 5 | SPOT peptide array binding signal intensity (AgMyo5): ≤ 0 | SPOT peptide array binding signal intensity (AgNbp2): ≤ 0 | SPOT peptide array binding signal intensity (AgRvs167): 0.333 | SPOT peptide array binding signal intensity (AgSho1): 1410 | SPOT peptide array binding signal intensity (AgSla1-D1-D2): ≤ 0 | SPOT peptide array binding signal intensity (AgSla1-D3): ≤ 0 | SPOT peptide array binding signal intensity (CaAbp1-D1): ≤ 0 | SPOT peptide array binding signal intensity (CaAbp1-D2): ≤ 0 | SPOT peptide array binding signal intensity (CaBbc1): ≤ 0 | SPOT peptide array binding signal intensity (CaBem1-D1): ≤ 0 | SPOT peptide array binding signal intensity (CaBzz1-D1): ≤ 0 | SPOT peptide array binding signal intensity (CaBzz1-D2): ≤ 0 | SPOT peptide array binding signal intensity (CaCyk3): ≤ 0 | SPOT peptide array binding signal intensity (CaFus1): 7 | SPOT peptide array binding signal intensity (CaHof1): 1 | SPOT peptide array binding signal intensity (CaHse1): 16 | SPOT peptide array binding signal intensity (CaLsb1): ≤ 0 | SPOT peptide array binding signal intensity (CaLsb4): ≤ 0 | SPOT peptide array binding signal intensity (CaMyo5): ≤ 0
